Laboratory results as given in paper PMC4336329 (PLoS ONE, 2015).
Out of some 310,000 compounds screened, about 14,000 (4.5%) showed an effect of 50% or more. Effects have a minus sign here. This excerpt belongs to a sample that is enriched for strong results.

target: human ether-à-go-go-related gene (hERG) potassium channel (human, UniProt Q12809); test: primary screen, population patch clamp on CHO cells stably expressing hERG; higher = less effect of the substance
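Also: peak tail current of the secondary pulse compared with the same well before compound.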

Sequence of human ether-à-go-go-related gene (hERG) potassium channel (Q12809 whole entry, looked up): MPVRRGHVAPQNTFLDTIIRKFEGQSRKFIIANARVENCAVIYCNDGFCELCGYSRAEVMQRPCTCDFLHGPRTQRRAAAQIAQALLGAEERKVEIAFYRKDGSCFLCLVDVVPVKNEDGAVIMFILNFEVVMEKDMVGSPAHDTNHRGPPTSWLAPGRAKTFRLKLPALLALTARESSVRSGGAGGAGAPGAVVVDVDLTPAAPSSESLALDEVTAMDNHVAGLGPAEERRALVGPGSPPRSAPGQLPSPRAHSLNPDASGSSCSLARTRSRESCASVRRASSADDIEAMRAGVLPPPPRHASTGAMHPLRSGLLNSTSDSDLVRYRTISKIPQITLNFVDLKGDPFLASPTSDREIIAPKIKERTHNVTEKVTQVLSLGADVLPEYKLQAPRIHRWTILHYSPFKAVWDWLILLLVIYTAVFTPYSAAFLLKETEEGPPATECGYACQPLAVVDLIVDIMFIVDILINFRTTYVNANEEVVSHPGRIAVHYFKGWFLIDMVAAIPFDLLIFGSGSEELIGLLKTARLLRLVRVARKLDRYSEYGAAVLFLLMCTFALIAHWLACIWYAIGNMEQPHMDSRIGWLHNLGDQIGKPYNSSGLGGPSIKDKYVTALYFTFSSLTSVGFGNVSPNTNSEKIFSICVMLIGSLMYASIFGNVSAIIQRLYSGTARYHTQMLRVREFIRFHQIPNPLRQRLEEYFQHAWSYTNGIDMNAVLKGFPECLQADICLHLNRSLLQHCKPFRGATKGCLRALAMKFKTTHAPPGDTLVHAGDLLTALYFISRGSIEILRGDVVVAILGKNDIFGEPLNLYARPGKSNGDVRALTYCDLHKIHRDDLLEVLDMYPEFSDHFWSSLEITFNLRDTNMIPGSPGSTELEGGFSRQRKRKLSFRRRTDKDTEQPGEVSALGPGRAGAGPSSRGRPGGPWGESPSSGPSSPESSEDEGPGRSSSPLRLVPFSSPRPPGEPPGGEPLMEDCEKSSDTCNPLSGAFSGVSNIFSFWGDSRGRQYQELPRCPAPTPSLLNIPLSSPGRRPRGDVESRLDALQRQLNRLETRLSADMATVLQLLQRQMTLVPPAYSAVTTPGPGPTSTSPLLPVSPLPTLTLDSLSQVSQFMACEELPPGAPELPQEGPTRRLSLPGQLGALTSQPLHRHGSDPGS

Structure (SMILES) | hERG current change (%, negative = inhibition) at 10uM [%]
COc1ccc(OC)c(N(CC(=O)Nc2ccccc2)S(=O)(=O)c2ccccc2)c1 | 6.01
COc1ccc(-c2nn(-c3ccccc3)cc2N)cc1 | -3.82
O=C1CC2(CCCC2)Oc2ccccc21 | 3.39
Cl.OC(c1cccc(Cl)c1)(c1cccc(Cl)c1)C1CN2CCC1CC2 (centres unmarked) | -81.8
CCOc1ccc(S(=O)(=O)NC2CC2)cc1 | 4.15
COc1cccc(/C=N/NC(=O)c2nnn(-c3nonc3N)c2C(C)C)c1 | 11.4
[N-]=[N+]=NC[C@H](Cc1ccccc1)N1CC[C@@H](OCc2ccccc2)CCC1=O | -13.3
CCN(CC)S(=O)(=O)c1ccc(OC)c(NC(=O)c2cccc([N+](=O)[O-])c2C)c1 | -63.8
CCCCN1C(=O)/C(=C2/Sc3ccc(OC)cc3N2CC)SC1=S | 25.5
O=C(NCc1ccc(F)cc1)C(=O)NCC1CCCN1S(=O)(=O)c1ccccc1 (centres unmarked) | -38.2
Cn1c(SCC(=O)O)nnc1-c1cccc(NC(=O)c2cccc3ccccc23)c1 | 7.15
COc1ccc(N2CCN(CCCNC(=O)C(=O)c3c(C)[nH]c4ccccc34)CC2)cc1 | -53.3
O=C(CN1CCOCC1)Nc1ccc(Cl)cn1 | 20.6
COC(=O)c1cc(OC)c(OC)cc1NCC(=O)Nc1cccc(C(F)(F)F)c1 | 13.8
O=S(=O)(NCc1ccccn1)c1ccc2c(c1)OCCO2 | 10.5
CC(C)N1CCC(N2CCN(Cc3nc4ccccc4s3)CC2CCO)CC1 (centres unmarked) | -33.4
COc1cccc(/C=N/NC(=O)CN2CC(c3ccccc3)CC2=O)c1O (centres unmarked) | -9.13
Cc1nc([N+](=O)[O-])c(N2CCOCC2)n1Cc1ccccc1 | 9.64
CCOc1ccccc1NC(=O)C1CCCCN1S(=O)(=O)c1ccc(F)cc1 (centres unmarked) | -2.26
CCN(CC)S(=O)(=O)c1ccc(/C=C/C(=O)OCC#N)cc1 | -12.4
CN(C)CCNC(C(=O)Nc1cc(Cl)cc(Cl)c1)c1ccccc1 (centres unmarked) | -45.6
O=C(Nc1ccncc1)c1ccc2c(c1)OCCO2 | 11.8
Cc1ccc(S(=O)(=O)CC(=O)N2CCN(c3ccc(F)cc3)CC2)cc1 | -51.5
CCOC(=O)c1c(NC(=O)C2COc3ccccc3O2)sc2c1CCN(Cc1ccccc1)C2.Cl (centres unmarked) | 0.603
CC(C)NC(=O)C(=O)NCCCN1CCOCC1 | 25.1
Cc1cccnc1NC(=O)Nc1ccc(Cl)cc1 | 9.39
O=C(CN1CCN(c2ccc(O)cc2)CC1)Nc1ccc2c(c1)OCCO2 | 2.24

Structure (SMILES) | hERG current change (%, negative = inhibition) at 10uM [%]
CC(C)(C)C1CCC(=NNC(=O)c2cc3c(s2)CCCC3)CC1 (centres unmarked) | 20.1
O=C(c1ccco1)N1CCN(c2cc(N3CCOCC3)c(F)cc2[N+](=O)[O-])CC1 | -49.6
C=CCC1Cc2c(Br)cccc2C(CC=C)N1 (centres unmarked) | -7.3
Cc1c(CCC(=O)NCCCn2ccnc2)c(=O)oc2c(C)c3occ(C(C)(C)C)c3cc12 | -67
CCCC(c1nnnn1C(C)(C)C)N1CCN(C(=O)c2ccco2)CC1.Cl (centres unmarked) | -12.8
O=C(O)c1ccccc1OCCOc1ccccc1 | 3.63
CCOC(=O)N1CCC(N(CCN(C)C)C(=S)Nc2cccc(C)c2)CC1 | 4.81
CCn1c(SCC(=O)Nc2nccs2)nnc1-c1ccco1 | -10.7
CCOC(=O)/C=C/c1cnn(-c2ccccc2)c1 | 3
CC1(C)Cc2cccc(OCC(=O)OCC(=O)c3ccccc3)c2O1 | 1.43
OCCC1CN(C2CCN(c3ccccc3)CC2)CCN1Cc1ccc(F)c(F)c1 (centres unmarked) | -71.2
Cc1cc(OC(C)C(=O)NCCCn2ccnc2)c2c(C)cc(=O)oc2c1 (centres unmarked) | -15.4
CC(C)Cc1nnc(NC(=O)C2CCN(C(=O)c3ccc(Cl)cc3)CC2)s1 | -29.2
COc1ccc(-c2csc3ncnc(N4CCN(CCO)CC4)c23)cc1 | -1.12
O=C(CN1C(=O)S/C(=C\c2cccc(Cl)c2)C1=O)NCCCn1ccnc1 | -51.2
COc1ccc(C(=O)Nc2cc(Cl)ccc2-n2cncn2)c(OC)c1OC | -14.4
O=C1Nc2cc(C(=O)NCCN3CCCCCC3)ccc2S/C1=C\c1ccccc1 | -43.9
CCN(CC)CCN(C(=O)c1cccc([N+](=O)[O-])c1)c1nc2ccc(OC)cc2s1.Cl | -39.1
Cl.c1ccc(COc2ccccc2CNC23CC4CC(CC(C4)C2)C3)cc1 | -83.6
Cn1nc(C(=O)NC2CCCCC2)c2ccccc2c1=O | -15.3
CCn1c(SCC(=O)Nc2nc(-c3ccccc3)cs2)nnc1-c1ccccc1 | -66.6
Brc1ccccc1C1=Nn2c(nnc2-c2ccccc2)SC1 | 14.5
Cc1ccc(NC(=O)OCCN2CCN(S(=O)(=O)c3ccc(C)cc3)CCC2=O)cc1 | -18.5
Cc1ccc(S(=O)(=O)NCCC(=O)OCC(=O)Nc2ccccc2Cl)cc1 | -10.5
CCOc1ccc(CN2CCC(Cc3ccccc3)CC2)cc1 | -78.3
CC(=O)Oc1ccc(/C=C2/SC(=S)N(Cc3ccccc3)C2=O)cc1 | 10.2
